Test results reported in PubChem BioAssay (NCI).
About 83,000 compounds went through this panel and 20% of them were active in at least one assay; those are over-represented in the sample as a whole.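 How to read the values: 0–100, growth inhibition (40 = 60% inhibited); 0, no net growth; -100 to 0, cell death (-40 = 40% of starting cells died; -100 = all dead).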 A number with no mark means an inactive call. The source made the active and inactive calls. How the source made its calls: active means growth percent below 10; inactive means the rest.

Tests used:
Experiment in all cases: NCI-60 one-dose screen, 48 h (100 = growth as untreated, 0 = no growth, -100 = all killed)
Details in all cases: 10 µM unless noted
[1] = system: HCT-15 colon
[2] = system: SNB-75 CNS
[3] = system: SNB-19 CNS
[4] = system: U251 CNS
[5] = system: PC-3 prostate
[6] = system: SK-MEL-5 melanoma
[7] = system: UACC-62 melanoma
[8] = system: LOX IMVI melanoma
[9] = system: SK-MEL-28 melanoma
[10] = system: HT29 colon

SMILES	growth [1]	growth [2]	growth [3]	growth [4]	growth [5]	growth [6]	growth [7]	growth [8]	growth [9]	growth [10]
COC(=O)[C@H](CCCCNC(=O)OCc1ccccc1)NC(=O)[C@@H](NC(=O)Nc1cc(C(F)(F)F)cc(C(F)(F)F)c1)C(C)C	13.4% [100 µM]	-88.7% [100 µM] (active)	28% [100 µM]	-88% [100 µM] (active)	-83.9% [100 µM] (active)	-43.4% [100 µM] (active)	-83.6% [100 µM] (active)	-83.3% [100 µM] (active)	-86.3% [100 µM] (active)	–
CC(=O)Nc1c(Cl)cc2c(c1Cl)Cc1cc([N+](=O)[O-])ccc1-2	101%	36.6%	95.8%	89%	72.6%	55.9%	65.3%	86.2%	102%	–
COc1cc(/C=C/c2cc(/C=C/c3ccc(O)c(OC)c3)n(C(=O)Cc3ccccc3)n2)ccc1O	6.11% (active)	0.658% (active)	7.03% (active)	-2.58% (active)	3.01% (active)	-31.8% (active)	1.59% (active)	5.18% (active)	-4.66% (active)	–
COc1ccc(-c2cc(-c3cccnc3)nc3sc(C(=O)Nc4ccccc4)c(N)c23)cc1OC	63.5%	82.8%	79.8%	61.3%	56.9%	75.1%	69.3%	60%	–	–
COc1cc(/C=C2\CN(S(=O)(=O)c3ccc(C)cc3)C/C(=C\c3cc(CN4CCOCC4)c(O)c(OC)c3)C2=O)cc(CN2CCOCC2)c1O	-31.3% (active)	25.8%	12.9%	15.5%	2.79% (active)	-63.4% (active)	-45.8% (active)	-49.3% (active)	-33.2% (active)	–
O=C(CN1CCN(c2ccc(Cl)cc2)CC1)N1CCN(c2nnc(-c3ccccc3)c(-c3ccccc3)n2)CC1	42.3%	65.8%	60%	45.8%	12.1%	-9.45% (active)	53%	38.5%	83%	–
O=c1ccn(C2CC=C(CO)O2)c(=O)[nH]1 (stereo not drawn)	105%	108%	108%	102%	85.9%	90%	91.7%	94%	106%	–
Nc1nc(Nc2ccccc2SSc2ccccc2Nc2nc(N)nc(-c3ccc(I)cc3)n2)nc(-c2ccc(I)cc2)n1	36.4%	–	37.4%	34.5%	19.1%	–	81.6%	-0.613% (active)	94.7%	97.8%
COc1ccc(-c2cc(-c3cccnc3)nc(S(=O)(=O)CC(=O)Nc3ccc(C)cc3)c2C#N)cc1OC	95.1%	78.7%	94.6%	91.7%	83.7%	72%	99.4%	88.9%	102%	–
COP(=O)(OC)C(c1ccccc1)(c1ccccc1)c1ccccc1	107%	108%	99.9%	87.7%	75.2%	89.5%	70.9%	84.2%	109%	–
CC1(C)CC2(C)CC(=O)C1C(C(=O)O)C2C(=O)O (stereo not drawn)	110%	96.4%	113%	101%	108%	102%	102%	101%	117%	–
COc1cc(Cl)cc(-c2nn(-c3cccc(NC(=O)c4cc(C(F)(F)F)cc(C(F)(F)F)c4)c3)cc2-c2ccncc2)c1	58.6%	60.8%	86.4%	60.7%	35.6%	67.3%	81.4%	76.1%	78.8%	–
Cc1ccc2nc(SCC(=O)Nc3ccc(-c4nc5ccccc5s4)c(Cl)c3)[nH]c2c1	101%	–	102%	105%	107%	102%	90.3%	107%	118%	106%
Nc1ccc(N=Nc2ccccc2)cc1[N+](=O)[O-]	68.8%	73.3%	95.3%	86.7%	83.9%	93.1%	73%	77.9%	–	–
O=CNc1ccc2c(c1)Cc1cc([N+](=O)[O-])ccc1-2	27%	15.6%	36.2%	16.4%	32.3%	18.8%	29.6%	40.8%	57%	–
Cc1ccc(-c2cc(-c3ccccc3)n(-c3ccccc3)n2)cc1	106%	–	95.4%	97.7%	99.6%	–	88.2%	99%	98.2%	96.7%
CN1CCN(CCCOc2ccc3ncnc(Nc4ccc(OCc5cccc(F)c5)c(Cl)c4)c3c2)CC1	-50.8% (active)	–	3.46% (active)	–	-18.9% (active)	-98.2% (active)	-57.8% (active)	-92.9% (active)	-86.6% (active)	-49.5% (active)
O=C(Nc1nc(-c2ccc(Cl)cc2)cs1)c1cc(-c2ccc(Br)cc2)nc2ccc(Cl)cc12	10.8%	–	56%	–	40.2%	14%	42%	20.3%	–	9.1% (active)
COc1ccc(C(=O)/C=C/c2cccc(Nc3ccnc4cc(Cl)ccc34)c2)cc1	30.6%	-1.22% (active)	51.3%	8.83% (active)	33.7%	7.89% (active)	27.8%	6.49% (active)	44.6%	–
C=C1CC[C@@H]2[C@](C)(COC(C)=O)[C@H](OC(C)=O)CC[C@@]2(C)[C@@H]1CC(NCc1ccccc1)C1=CCOC1=O (stereo partly drawn)	41%	76.9%	68.2%	47.6%	10.1%	–	38.8%	44.6%	68.6%	–
CCN(CC)c1ccc(/C=C/C(=O)c2cccc(NS(C)(=O)=O)c2)cc1	27.8%	48.4%	74.6%	–	–	39.6%	36.1%	15%	–	–
O=C1NCCc2c1noc2-c1ccccc1	–	89.7%	105%	98.5%	94.5%	105%	104%	98.7%	–	90.5%
COc1ccc2c(c1)[n+](=O)c(C(=O)/C=C/c1cc(OC)c(OC)c(OC)c1)c(C)n2[O-]	49.2%	62.2%	67.1%	55.6%	59.9%	50.8%	64.7%	55.1%	69.1%	–
COc1cc(/C(Cl)=C/C=C/C(=O)c2c(C)[n+]([O-])c3ccc(Cl)cc3[n+]2[O-])cc(OC)c1OC	11.5%	19.8%	51.2%	–	40%	14.2%	21.2%	-18.3% (active)	33.5%	–
O=C(Nc1ccccc1)P(=O)(O)c1ccccc1	99.5%	78.8%	103%	94.6%	95.5%	102%	94.1%	96%	102%	–
CCCCOP(=O)(OCCCC)C(C(=O)OCC)C(CC(=O)OCC)C(=O)OCC (stereo not drawn)	86.4%	59.9%	100%	–	88.6%	109%	105%	109%	104%	–
Cc1ccc(OCC(=O)Nc2ccc(Oc3ccccc3)cc2)c([N+](=O)[O-])n1	95.2%	–	58.7%	85%	–	44.2%	60.9%	89.6%	111%	–
O=C(Nc1ccc(Cl)cc1)Nc1nc2ccc(OC(F)(F)F)cc2o1	–	97%	93.2%	83.1%	44.7%	90.8%	82.9%	103%	–	84.7%
O=C(CSc1nnc(-c2cc(-c3ccccc3)nc3ccccc23)o1)c1ccc(Br)cc1	109%	97.4%	93.2%	98.2%	107%	103%	94.8%	101%	113%	–
Clc1ccc(C2c3ccccc3-c3nccn32)c(Cl)c1 (stereo not drawn)	72.1%	83.1%	88.8%	86.3%	64.2%	47.3%	73.2%	76.5%	112%	–
